Among all 220,000 compounds or so, about 16,000 (7.3%) were called active. About 25% were inconclusive and are not listed. Calls follow the shape of the dose curve; as a rule, active = well fitted inhibition curve with a large enough effect (not every such curve was filed as active); inconclusive = small, poorly fitted or top-dose-only effect, or another doubt; inactive = no such curve, though single readings can be large or run the other way. This excerpt belongs to a sample that is enriched for actives.
biological target: Aldehyde dehydrogenase 1A1 (Homo sapiens) (UniProt P00352); assay: qHTS Assay for Inhibitors of Aldehyde Dehydrogenase 1 (ALDH1A1); details: Purified ALDH1A1, NADH fluorescence, propionaldehyde substrate; series mostly up to 75.3 µM; activity, negative = inhibition: at the top concentration;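 as to activity, negative = inhibition: plate controls were no enzyme wells and a reference inhibitor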
Sequence (P00352 whole entry, looked up): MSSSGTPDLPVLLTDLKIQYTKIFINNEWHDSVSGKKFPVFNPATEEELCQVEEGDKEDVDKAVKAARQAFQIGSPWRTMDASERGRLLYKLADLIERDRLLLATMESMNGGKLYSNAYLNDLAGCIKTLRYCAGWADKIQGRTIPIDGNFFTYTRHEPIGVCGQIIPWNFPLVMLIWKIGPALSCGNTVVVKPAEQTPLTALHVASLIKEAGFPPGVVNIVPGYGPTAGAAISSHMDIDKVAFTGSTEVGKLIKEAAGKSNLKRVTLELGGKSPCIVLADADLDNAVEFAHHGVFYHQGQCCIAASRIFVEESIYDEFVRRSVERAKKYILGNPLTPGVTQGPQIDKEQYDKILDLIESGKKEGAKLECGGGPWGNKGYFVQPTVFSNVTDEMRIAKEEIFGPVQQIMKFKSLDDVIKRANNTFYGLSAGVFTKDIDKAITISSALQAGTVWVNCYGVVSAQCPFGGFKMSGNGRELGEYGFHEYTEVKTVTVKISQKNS
Potency is read from the fitted curve at half-maximal effect.

Which “activity, negative = inhibition” value does the source give for `CCc1c(C)nc2c(OC)cccc2c1Cl` here?
The value was 6.92% (inactive).

For `CCOC(=O)NC(=O)/C(C#N)=C\c1ccccc1`, which Potency is on record?
Its Potency is 7.08 µM (active).

Which “activity, negative = inhibition” value does the source give for `CCN(CC(=O)NC1CCS(=O)(=O)C1)S(=O)(=O)c1ccccc1` (centres undefined) here?
Its value is -13.3% (inactive).

Which “activity, negative = inhibition” value does the source give for `O=C(Nc1ccnc(-c2ccncc2)n1)c1cccs1` here?
Its value is 6.7% (inactive).

Which “activity, negative = inhibition” value does the source give for `CC(=O)c1cc(C#N)c(N2CC(C)OC(C)C2)nc1C` (centres undefined) here?
Its value is -5.66% (inactive).

Which Potency does the source give for `Cc1ccccc1/[N+]([O-])=C/c1ccncc1` here?
The Potency was 3.98 µM (active).

With `N#Cc1ccc(CSc2nnc(-c3ccccn3)n2-c2ccc(Cl)cc2)cc1` as the compound, how does the “activity, negative = inhibition” value read?
The value was -5.72% (inactive).

`COC(=O)c1ccc(NC(=O)c2cc(Cl)ccc2OC)cc1` was tested. Which “activity, negative = inhibition” value did it give?
The value was -8.51% (inactive).

With `CCSc1nc(C)c(CCOc2cccc(C)c2)c(=O)[nH]1` as the compound, how does the “activity, negative = inhibition” value read?
The value was 6.34% (inactive).

For `COC(=O)c1ccc(-c2noc(CN(Cc3ccccn3)CC3CCCO3)n2)cc1` (centres undefined), which “activity, negative = inhibition” value is on record?
The value was -7.57% (inactive).

Which Potency does the source give for `CCC(C)NC(=O)/C=C/c1ccc(S(=O)(=O)NCc2ccco2)cc1` (centres undefined) here?
Its Potency is 17.8 µM (active).

Which “activity, negative = inhibition” value does the source give for `O=C(N/N=C/c1cccc([N+](=O)[O-])c1)C1CC(=O)N(c2ccc(Br)cc2)C1` (centres undefined) here?
The value was 4.53% (inactive).

How did the “activity, negative = inhibition” value turn out when `COc1ccccc1N(CC(=O)Nc1ccc(C(F)(F)F)cc1)S(C)(=O)=O` was run?
The value was 10.8% (inactive).

Which “activity, negative = inhibition” value does the source give for `CCC(=O)c1ccc(N2CCN(C(=O)c3cc([N+](=O)[O-])ccc3F)CC2)c(F)c1` here?
The value was -10.1% (inactive).

For `CN(C)c1ccnc(Nc2ccc(F)cc2)c1C#N`, which “activity, negative = inhibition” value is on record?
Its value is -6.59% (inactive).

Which “activity, negative = inhibition” value does the source give for `COc1ccc(-c2[nH]ncc2CN(Cc2nccn2C)C(C)C)cc1F` here?
The value was 8.75% (inactive).

With `Cc1ccccc1N/N=C/c1ccc(N2CCOCC2)cc1` as the compound, how does the Potency read?
The Potency was 8.91 µM (active).

For `CC(=O)NC(NC(=S)Nc1c(C)n(C)n(-c2ccccc2)c1=O)C(Cl)(Cl)Cl` (centres undefined), which “activity, negative = inhibition” value is on record?
The value was -0.126% (inactive).

With `COc1ccc(C(=O)C2CCCN(C(=O)c3cc4nc(C)cc(C)n4n3)C2)cc1F` (centres undefined) as the compound, how does the “activity, negative = inhibition” value read?
The value was 2.56% (inactive).

Which “activity, negative = inhibition” value does the source give for `CCN(CC(=O)NCCc1ccccc1)S(=O)(=O)c1ccc(C)cc1` here?
Its value is -5.82% (inactive).

Which Potency does the source give for `O=C1CSC(c2cccc(F)c2)N1c1ccc(O)cc1` (centres undefined) here?
Its Potency is “inactive”.

How did the “activity, negative = inhibition” value turn out when `O=C1CS(=O)CN1c1ccc(Oc2ccccc2)cc1` (centres undefined) was run?
Its value is 7.4% (inactive).

With `CCCCN(C(=O)c1ccc(OC(F)(F)F)cc1)c1c(N)n(CCC)c(=O)[nH]c1=O` as the compound, how does the “activity, negative = inhibition” value read?
The value was -1.19% (inactive).

Which “activity, negative = inhibition” value does the source give for `C=CCNC(=O)/C(=C\c1cccc([N+](=O)[O-])c1)NC(=O)c1ccccc1` here?
The value was -7.06% (inactive).

`N/C(=N\OC(=O)CCc1ccccc1)c1cccnc1` was tested. Which “activity, negative = inhibition” value did it give?
The value was 23.2% (inactive).

With `COc1cccc(CC(=O)N2CCCC(CCC(=O)N3CCN(c4ccccn4)CC3)C2)c1` (centres undefined) as the compound, how does the Potency read?
The Potency was “inactive”.

`CCN(CC)C(=O)CSc1nnc(-c2cnccn2)n1-c1ccc(C)cc1` was tested. Which “activity, negative = inhibition” value did it give?
Its value is 5.34% (inactive).

With `O=C(CCC1CCCN(C(=O)Cc2ccc(F)cc2)C1)N1CCN(c2ccccn2)CC1` (centres undefined) as the compound, how does the “activity, negative = inhibition” value read?
Its value is -10.9% (inactive).

With `COC(=O)CN(C(=S)Nc1ccc(Cl)cc1)C1CC(=O)N(c2ccc(OC)cc2)C1=O` (centres undefined) as the compound, how does the “activity, negative = inhibition” value read?
Its value is 14.5% (inactive).
